{"source": "PubChem BioAssay (Tox21)", "note": "Where “and” joins values, the source holds several entries; their conditions need not be identical. Identical values can stand only once. Results filed as inconclusive are left out. Entries that show only a call come without a potency. The source holds several records for some structures; these can differ, active in one and inactive in another. Calls of active or inactive are those of the source. Calls follow the shape of the dose curve; as a rule, active = well fitted cell-killing curve with a large enough effect in the repeat runs (not every such curve was filed as active); inconclusive = weak or mixed curves, or effect the other way; inactive = no such curve, though single readings can be large or run the other way. Potency is read from the fitted curve at half-maximal effect."}
{"assay": "qHTS assay to identify small molecule antagonists of the estrogen related receptor signaling pathway with the pleiotropic PPARgamma coactivator (PGC) from Tox21 10K library - cell viability counter screen (AID 1224840); also: nearly all actives have a fitted effect of over 40% in size", "details": "PGC/ERR reporter cells viability, CellTiter-Fluor, 17.5 h; series mostly up to 92.4 µM", "description": "National Center for Advancing Translational Sciences [NCATS]\nNIH Chemical Genomics Center [NCGC]\nU.S. Environmental Protection Agency [EPA]\nNational Institutes of Environmental Health Sciences [NIEHS]\nNational Toxicology Program [NTP]\nU.S. Food and Drug Administration [FDA]\nEstrogen related receptors (ERRs), the first orphan nuclear receptors discovered, play an important role in the control of cellular energy metabolism. ERRs are required for high-energy production in response to the environmental challenges. The pleiotropic PPARgamma coactivator (PGC) is a major partner of ERR and a key regulator in energy homeostasis. Together they have been implicated in the etiology of metabolic disorders such as Type 2 diabetes and metabolic syndrome. ERR-alpha was also identified as an adverse marker for breast cancer progression; ERR-alpha-positive tumors have a poor prognosis. To screen and to identify environmental compounds that perturb the ERR and PGC/ERR signaling pathways could provide valuable information for potential therapeutic or preventive measures in the treatment of metabolic disease. To differentiate true PGC/ERR antagonists or agonist from cytotoxic substances, the assay is multiplexed with cell viability assay.\nTox21 Assay Protocol Summary:\nThe PGC/ERR cells were dispensed at 2,000 cells/5 ul/well in 1536-well white plates using a Multidrop dispenser. After the assay plates were incubated at a 37 C/5% CO2 incubator for 6 hours, 23 nL of compounds dissolved in DMSO, positive and negative controls or DMSO only was transferred to the assay plate by a pin tool. The plates were incubated at 37 C for 17.5 hours. 1 ul/well of CellTiter-Fluor reagent was added into the assay plates using a Flying Reagent Dispenser. After 30-minute incubation at 37 C/5% CO2, the fluorescence intensity in the plates was measured using a ViewLux plate reader."}
{"smiles": "O=C(O)C(F)(F)C(F)(F)C(F)(F)C(F)(F)C(F)(F)C(F)(F)C(F)(F)F", "Potency": "inactive"}
{"smiles": "CCCCN(CCCC)N=O", "Potency": "inactive"}
{"smiles": "CC(C)(C)c1ccccc1O", "Potency": "inactive"}
{"smiles": "Clc1nc(Cl)nc(Cl)n1", "Potency": "inactive"}
{"smiles": "CCCCCCOC(=O)c1ccccc1C(=O)OCCCCCC", "Potency": "inactive"}
{"smiles": "NC(=S)Nc1ccccc1", "Potency": "inactive"}
{"smiles": "O=S(=O)(Oc1ccc(Cl)cc1)c1ccc(Cl)cc1", "Potency": "inactive"}
{"smiles": "CCCCC(CC)COC(=O)Cl", "note": "(stereo not given)", "Potency": "inactive"}
{"smiles": "Nc1ccc(-c2ccccc2)cc1", "Potency": "inactive"}
{"smiles": "CC(O)CCO", "note": "(stereo not given)", "Potency": "inactive"}
{"smiles": "N[C@@H](Cc1ccc(N(CCCl)CCCl)cc1)C(=O)O", "Potency": "inactive"}
{"smiles": "Oc1cc(Cl)ccc1Oc1ccc(Cl)cc1Cl", "Potency": "24.9 µM (active)"}
{"smiles": "C=C(C)C(=O)OCC1CO1", "note": "(stereo not given)", "Potency": "inactive"}
{"smiles": "CCCCN(CC)c1c([N+](=O)[O-])cc(C(F)(F)F)cc1[N+](=O)[O-]", "Potency": "inactive"}
{"smiles": "Cc1ccccc1[N+](=O)[O-]", "Potency": "inactive"}
{"smiles": "Cc1ccc(OP(=O)(Oc2ccc(C)cc2)Oc2ccc(C)cc2)cc1", "Potency": "inactive"}
{"smiles": "C1=Cc2cccc3cccc1c23", "Potency": "inactive"}
{"smiles": "O=c1oc2ccccc2c(O)c1C(CC(O)c1ccc(-c2ccc(Br)cc2)cc1)c1ccccc1", "note": "(stereo not given)", "Potency": "inactive"}
{"smiles": "N#CC(Br)Br", "Potency": "inactive"}
{"smiles": "CN(C)C(=O)Nc1ccc(Cl)cc1", "Potency": "inactive"}
{"smiles": "O=C1C=CC(=O)C=C1", "Potency": "inactive"}
{"smiles": "Cc1cccc(N)c1N", "Potency": "inactive"}
{"smiles": "CCOC(=O)C(C)OC(=O)c1cc(Oc2ccc(C(F)(F)F)cc2Cl)ccc1[N+](=O)[O-]", "note": "(stereo not given)", "Potency": "inactive"}
{"smiles": "COc1ccc(C=O)cc1", "Potency": "inactive"}
{"smiles": "Cc1ccc2c(c1N)C(=O)c1ccccc1C2=O", "Potency": "inactive"}
{"smiles": "O=Cc1ccco1", "Potency": "inactive"}
{"smiles": "CCC(C)(c1ccc(O)cc1)c1ccc(O)cc1", "Potency": "inactive"}
{"smiles": "O=[N+]([O-])c1c(Cl)c(Cl)c(Cl)c(Cl)c1Cl", "Potency": "inactive"}
{"smiles": "CC(C)NC(C)C", "Potency": "inactive"}
{"smiles": "CCC(C)c1ccc(O)cc1", "note": "(stereo not given)", "Potency": "inactive"}
{"smiles": "Cc1cc(Cl)ccc1OCCCC(=O)O", "Potency": "inactive"}
{"smiles": "CN(C)c1ccc(C(=O)c2ccc(N(C)C)cc2)cc1", "Potency": "inactive"}
{"smiles": "CCCCOCCOP(=O)(OCCOCCCC)OCCOCCCC", "Potency": "inactive"}
{"smiles": "CC(C)(OOC(C)(C)c1ccccc1)c1ccccc1", "Potency": "inactive"}
{"smiles": "c1ccc(-c2cccc(-c3ccccc3)c2)cc1", "Potency": "inactive"}
{"smiles": "CCCCCc1cc(O)cc(O)c1", "Potency": "inactive and 48.6 µM (active)"}
{"smiles": "O=C(CCl)c1ccccc1", "Potency": "inactive"}
{"smiles": "c1cc(OCC2CO2)ccc1Cc1ccc(OCC2CO2)cc1", "note": "(stereo not given)", "Potency": "inactive"}
{"smiles": "CCC(CC)Nc1c([N+](=O)[O-])cc(C)c(C)c1[N+](=O)[O-]", "Potency": "inactive"}
{"smiles": "N#CCCCl", "Potency": "inactive"}
